Drawing on ChEMBL document CHEMBL3988442, “University of Dundee, Small-Polar-MMV Screening Library” (2021), this text covers Percent Effect for 20 compounds.

Molecules are shown by their SMILES.

The assay has as its target T1, Aspartate--tRNA(Asp/Asn) ligase (Mycobacterium tuberculosis (strain ATCC 25618 / H37Rv)) (UniProt P9WFW3).
T1 sequence (whole entry): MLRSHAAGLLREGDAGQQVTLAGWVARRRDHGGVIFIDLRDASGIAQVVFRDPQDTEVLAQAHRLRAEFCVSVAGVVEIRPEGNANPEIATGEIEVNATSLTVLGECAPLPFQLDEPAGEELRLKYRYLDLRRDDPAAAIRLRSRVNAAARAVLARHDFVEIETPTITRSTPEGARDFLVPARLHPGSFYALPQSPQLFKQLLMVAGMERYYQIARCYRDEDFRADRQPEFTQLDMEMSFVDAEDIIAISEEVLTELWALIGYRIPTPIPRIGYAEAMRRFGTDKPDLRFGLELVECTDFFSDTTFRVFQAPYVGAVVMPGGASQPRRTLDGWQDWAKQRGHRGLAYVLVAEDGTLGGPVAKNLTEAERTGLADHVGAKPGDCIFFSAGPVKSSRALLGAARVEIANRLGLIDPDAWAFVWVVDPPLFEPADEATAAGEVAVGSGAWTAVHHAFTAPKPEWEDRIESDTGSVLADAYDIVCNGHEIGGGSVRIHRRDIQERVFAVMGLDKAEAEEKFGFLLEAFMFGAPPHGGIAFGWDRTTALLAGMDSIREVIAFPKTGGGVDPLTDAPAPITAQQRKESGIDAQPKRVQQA
The assay is described as follows: Assay for Asp RNA synthetase-1 from Mycobacterium tuberculosis. Format: functional. Details: scale not given: in the data most compounds retested in dose-response had high values. Particulars: 30 µM.
`CCNC(=O)NC(=O)CSC(C)c1c(F)cccc1F` (stereo not given): the Percent Effect was -1.51%.
Consider `COc1ccccc1CN1C(=O)O[C@@H]2CN(c3nccs3)C[C@@H]21`, for which the Percent Effect is -1.39%.
Regarding `O=C(NCc1ccncc1)N(Cc1ccccc1F)C1CC1`, the Percent Effect is -1.67%.
Consider `CCN(CC1CN(Cc2ncc[nH]2)CCO1)c1cccnn1` (stereo not given), for which the Percent Effect was -3.05%.
For `NC(=O)C1CCCN1Cc1cccc(NC(=O)c2ccsc2)c1` (stereo not given), the Percent Effect was found to be 2.98%.
Take `CCC(C)NC(=O)c1ccccc1-n1cnnn1` (stereo not given): the Percent Effect is -5.94%.
For the compound `CNC(=O)c1cccc(CNC(=O)C2CC(=O)N(CCN(C)C)C2)c1` (stereo not given), the Percent Effect was -2.01%.
On to `Cc1cnn(CCNCc2ccc(OCC(N)=O)cc2)c1`, for which the Percent Effect is -4.2%.
The value for `C[S+]([O-])CCCNC(=O)c1cc(Br)c2c(c1)OCCO2` (stereo not given) was -1.74%; that for `CN(Cc1cc[nH]n1)C(=O)c1cccc(CCC(C)(C)O)c1` was -0.264%; that for `COC(=O)c1cccc(C(=O)N2CCCCC2CCn2ccnc2C)c1` (stereo not given) was 0.586%.
The value for `O=C(NCCN1CCOCC1)NCc1ncc(-c2ccccc2)o1` was 1.62%; that for `Cc1nn(CCO)c(C)c1CNC1CCc2c(Cl)cccc21` (stereo not given) was 0.54%; that for `O=C(c1ccc2c(c1)CCC2)N1C[C@@H](CN2CCOCC2)[C@@H](CO)C1` was 1.28%.
As to `Cc1cccc(NC(=O)[C@@H]2CCCN2CC(=O)N2CCCCCC2)n1`, the Percent Effect is -2.13%.
Turning to `CCc1ncc(C(=O)NCCNC(=O)Cc2ccc(F)cc2)s1`, the Percent Effect is -2.42%.
On to `COc1cc(C(=O)N(CCC#N)Cc2ccccn2)cc(OC)c1C`, for which the Percent Effect was -3.83%.
With `COc1c(C)cnc(CSc2nnc(C)s2)c1C`, the Percent Effect is -1.18%.
In the case of `CCN1CC2(CCN(CCOCCO)CC2)CC(c2ccccc2)C1=O` (stereo not given), the Percent Effect was -2.77%.
The value for `CCS(=O)(=O)c1ccc(N2CCC(NC(=O)CCC(C)C)CC2)cc1` was -2.31%.
